Enhancement data for 92 compounds are collected here from PubChem BioAssay AID493056 (National Center for Advancing Translational Sciences (NCATS), 2011).

Structures are written as SMILES. Out of some 360,000 compounds screened, about 2,400 (0.67%) were called active. The entries come from a sample that favours actives as a whole. A number with no mark means an inactive call. Cut-off read from the data, not from the text of the source: active = enhancement above about 30%; inactive = the rest.

Sequence of Thyrotropin-releasing hormone receptor (Homo sapiens) (P34981 whole entry, looked up): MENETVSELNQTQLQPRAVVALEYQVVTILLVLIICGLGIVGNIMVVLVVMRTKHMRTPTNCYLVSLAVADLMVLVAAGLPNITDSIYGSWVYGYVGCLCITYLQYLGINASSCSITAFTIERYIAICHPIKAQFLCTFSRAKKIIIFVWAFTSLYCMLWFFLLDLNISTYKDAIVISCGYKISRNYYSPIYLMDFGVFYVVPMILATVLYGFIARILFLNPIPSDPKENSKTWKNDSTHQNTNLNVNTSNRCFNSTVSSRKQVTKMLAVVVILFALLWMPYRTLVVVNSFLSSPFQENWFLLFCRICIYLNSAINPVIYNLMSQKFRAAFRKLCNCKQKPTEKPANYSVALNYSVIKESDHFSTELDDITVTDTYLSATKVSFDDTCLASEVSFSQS

The assay deals with Thyrotropin-releasing hormone receptor (Homo sapiens) (UniProt P34981). As to the kind of experiment: qHTS for Small Molecule Agonists and Allosteric Enhancers of Human TRH Receptor: Primary Screen for Enhancers. Note: 0% is about no effect. As to conditions: TRHR cells, fluo-8 calcium fluorescence, EC20 TRH enhancement; at 2 µM; stronger effect = higher value. In short, it runs like this:
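TRHR-expressing cells loaded with fluo-8 calcium dye were read kinetically (ex 480/em 530) during compound addition, then stimulated with an EC20 of TRH (10 nM final). Enhancement of the Gq-mediated intracellular calcium response was scored.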
On the technique in general: Quantitative high-throughput screening tests each substance at several concentrations.
For `CN(Cc1ccccc1)c1ccc(-c2nc(-c3ccccc3)no2)cc1[N+](=O)[O-]`, the enhancement is 5.53%.
With `Cc1ccc(-c2cc(C(F)(F)F)c(C#N)c(SCC(=O)Nc3ccccc3)n2)cc1`, the enhancement was 7.58%.
Turning to `Cc1cc(OC(C)C(=O)Nc2sc3c(c2C(N)=O)CCCC3)ccc1Cl` (configuration not stated), the enhancement is 34.9% (active).
With `COc1cccc(C2/C(=C(/O)c3ccncc3)C(=O)C(=O)N2CCCN(C)C)c1` (configuration not stated) the figure was 5.69%; with `Cc1ccccc1-n1nc(C)c2cc(C(=O)NC3CC3)sc21`, -3%.
With `Cc1cccc(CC(=O)Nc2cccc(-c3cn4cccnc4n3)c2)c1` the figure was -2.19%.
On to `CCOc1ccc(-c2cc3nc(C4CCN(C(=O)OC(C)(C)C)CC4)c(C(=O)Nc4cccc(CC)c4)cn3n2)cc1`, for which the enhancement is 12.9%.
With `O=C(COC(=O)c1ccc(O)cc1O)NNC(=O)c1cccs1` the figure was 6.82%; with `COc1cc(NC(=O)c2noc3c2CSc2ccccc2-3)cc(OC)c1OC`, 4.94%; with `O=C(Nc1ccccc1)c1cccnc1Nc1ccccc1`, 47.9% (active).
Regarding `CCc1nn(CC(=O)N2CCN(c3ccc(Cl)cc3)CC2)c(=O)c2cc3occc3n12`, the enhancement was 3.41%.
For the compound `Cc1cccc(C(=O)NCc2nnc(SC(C)C(=O)Nc3nnc(C)s3)n2C)c1` (configuration not stated), the enhancement is 37.6% (active).
Regarding `COc1ccc(C2(O)C(=O)Nc3ccccc32)cc1` (configuration not stated), the enhancement is -4.9%.
For the compound `Cc1sc(NC(=O)C2=COCCO2)c(C#N)c1C`, the enhancement was 2.25%.
For `CC1CCN(CC(=O)c2c[nH]c3ccccc23)CC1`, the enhancement was 38% (active).
With `O=C(CSc1nnc(-c2ccccc2F)o1)Nc1cccc(C(F)(F)F)c1`, the enhancement is 8.13%.
With `COc1ccc(CCNC(=O)CCc2ccccc2O)cc1OC` the figure was -5.5%.
`CCCn1c2ccccc2c2cnn(CC(=O)NCCCOC(C)C)c(=O)c21`: the enhancement was 10.8%.
In the case of `O=C(NCc1cccs1)c1cc(-c2ccccn2)nc2ccc(Br)cc12`, the enhancement is 30.5% (active).
Turning to `Cc1ccc(Oc2c(C(F)(F)F)oc3c(CN4CCCCC4)c(O)ccc3c2=O)cc1`, the enhancement was 0.578%.
With `Cc1ccc(C(=O)Cn2cccn2)cc1` the figure was -2.28%; with `O=C(NCc1nnc(C(=O)Nc2ccc(C(F)(F)F)cc2Cl)o1)c1ccccc1`, 0.059%.
Regarding `COc1ccc2oc(=O)c(-c3cn4c(n3)sc3cc(OC)ccc34)cc2c1`, the enhancement is 1.26%.
Consider `Cc1ccc(CCNC(=O)c2ccc3c(c2)nc2n3CCC(C)C2)cc1` (configuration not stated), for which the enhancement was -2.39%.
In the case of `Cc1ccc(NC2=C(c3ccc(C(F)(F)F)cc3)C(=O)c3ccccc32)cc1F`, the enhancement is -15.7%.
In the case of `CSCC(=O)N1CCCC(C(=O)c2cc(F)ccc2F)C1` (configuration not stated), the enhancement was -3.7%.
With `N#Cc1ncc(C(F)(F)F)cc1Oc1cccnc1` the figure was -3.06%; with `CC1CC(C)CN(C(=O)CCNC(=O)Cn2cnc3ccccc3c2=O)C1` (configuration not stated), 2.77%; with `c1cnc(N2CCN(c3ccc4ccccc4n3)CC2)nc1`, 45.5% (active).
As to `COc1ccc(/C(O)=C2/C(=O)C(=O)N(CCCN(C)C)C2c2ccccc2)cc1OC` (configuration not stated), the enhancement is 7.56%.
With `O=C(NCCc1ccccc1)C1CC1` the figure was -3.66%.
`O=C(NCCc1csc(-c2ccc(C(F)(F)F)cc2)n1)C(=O)Nc1ccc(F)c(Cl)c1`: the enhancement is 0.606%.
Take `O=S(=O)(c1cccs1)N1CCN(CCOc2ccccc2)CC1`: the enhancement is 5.02%.
For `Cc1ccc(OC(=O)CSc2nnc(-c3cccs3)o2)cc1`, the enhancement is -4.22%.
On to `Cc1ccc(CN2CCc3nc(N4CCN(C)CC4)ncc3C2)cc1`, for which the enhancement was -1.43%.
As to `COc1ccc(S(=O)(=O)N/N=C\c2ccc(OC)c(COc3ccc(C)cc3[N+](=O)[O-])c2)cc1`, the enhancement was -2.77%.
For `CN1CCN(S(=O)(=O)c2ccc(N3CCN(S(=O)(=O)c4cccs4)CC3)nc2)CC1`, the enhancement is 39.6% (active).
For the compound `CN(C)S(=O)(=O)c1ccc(C(=O)N(Cc2cccnc2)c2nc3c(F)cc(F)cc3s2)cc1`, the enhancement was -9.57%.
With `O=C(Nc1n[nH]c(C(F)(F)F)n1)c1cccs1`, the enhancement was -3.09%.
For `COc1ccc(NC(=O)CSc2ncnc3[nH]ncc23)cc1`, the enhancement was 3.87%.
Regarding `Cc1c(CNC(C)c2ccccc2)c(C(=O)O)c(C)n1Cc1c(F)cccc1Cl` (configuration not stated), the enhancement was 0.16%.
For `Cc1cc2c(s1)c1cnn(Cc3c(F)cccc3Cl)c(=O)c1n2C`, the enhancement was 10.5%.
Turning to `Cc1ccc(C(=O)Nc2ccc(OCc3cc(=O)n4c(C)csc4n3)cc2)cc1`, the enhancement was 44.4% (active).
In the case of `Cc1ccc2nc(CN3CCN(S(=O)(=O)c4ccc(C)c(C)c4)CC3)oc2c1`, the enhancement was 0.582%.
In the case of `Cc1cc(C)cc(NC(=O)Cn2nc(N3CCN(c4ccccc4)CC3)ccc2=O)c1`, the enhancement is -3.13%.
For the compound `O=C(CC1SC(N2CCCC2)=NC1=O)Nc1ccc(C(=O)NCCc2ccc(F)cc2)cc1` (configuration not stated), the enhancement is 33.4% (active).
`CCn1nc(C)c(CNC(=O)C2CCC(=O)N(Cc3cccc(F)c3)C2)c1C` (configuration not stated): the enhancement was 31.7% (active).
With `Cc1cc2c(s1)c1cnn(Cc3cc(F)c(Cl)cc3Cl)c(=O)c1n2C` the figure was -6.51%; with `CCOC(=O)c1c(NC(=O)Cc2coc3ccc(CC)cc23)sc2c1CCC2`, -3.01%; with `Cc1ccc(C(=O)Nc2ccc(OCc3cc(=O)n4c5c(sc4n3)CCCC5)cc2)cc1`, -8.75%.
With `COc1ccccc1C(=O)NCC(=O)NCCSc1ccc(Br)cc1`, the enhancement is 0.828%.
For `COc1ccc(OC)c(NC(=O)Cn2c(=O)n(Cc3ccccc3)c(=O)c3ccccc32)c1`, the enhancement is -7.19%.
For the compound `COc1ccc(C2(C)ON(c3ccccc3C(F)(F)F)C2=O)cc1` (configuration not stated), the enhancement is 35% (active).
With `O=C(CNC(=O)Cc1ccccc1)NCC(=O)OCC(=O)c1ccccc1Cl` the figure was -4.65%.
With `Oc1ccc(Cl)cc1C1C=C(c2ccc3c(c2)OCO3)NC(c2c(F)cccc2Cl)N1` (configuration not stated) the figure was -2.95%; with `CCN1CCN(C(=O)C2(NC(=O)Nc3cccc(F)c3)CCCCC2)CC1`, 1.28%.
With `Cc1ccc(-c2cn(S(=O)(=O)c3cccc([N+](=O)[O-])c3)nc2N)cc1` the figure was 43.3% (active).
Regarding `CCN(CC)S(=O)(=O)N1CCC(C(=O)NC(C)CCc2ccccc2)CC1` (configuration not stated), the enhancement is 5.01%.
As for `CC(=O)c1cc(NC(=O)c2ccccc2)c(=O)oc1/C=C/N(C)C`, the enhancement was 31.6% (active).
On to `O=C(COC(=O)CSc1nnc(-c2ccc(Cl)cc2)o1)Nc1cc(Cl)cc(Cl)c1`, for which the enhancement is -8.1%.
Consider `Cc1nc(CN(C)C(=O)CC2C(=O)NCCN2Cc2ccc(F)cc2)cs1` (configuration not stated), for which the enhancement is 20.6%.
In the case of `Cc1ccc(S(=O)(=O)NC(N)=NCCC[C@@H](NC(=O)CNC(=O)c2ccccc2)C(=O)Nc2cc(C(F)(F)F)ccc2Cl)cc1`, the enhancement was 2.23%.
For `Cc1ccc(NC(=O)COC(=O)CNC(=O)c2ccc(Cl)cc2Cl)cc1S(=O)(=O)N1CCOCC1`, the enhancement was 1.95%.
With `Cc1ccc(C)c(OCC(=O)Nc2sc3c(c2C#N)CCCC3)c1C`, the enhancement was 0.637%.
Consider `Cc1c(C(=O)N(C)C)sc2c1c(=O)n(-c1ccc(F)cc1)c(=O)n2CC(=O)N(C)c1ccccc1`, for which the enhancement is -2.28%.
With `Cc1c(C(=O)NCc2ccccc2Br)oc2ccc3c(c12)C(=O)CC(C)(C)O3` the figure was -2.29%; with `Cc1ccc(C)c(N2CCN(S(=O)(=O)c3ccc4c(c3)C(C(C)C)C(=O)N4)CC2)c1` (configuration not stated), -4.92%.
With `CCCC(=O)C1=C(N(C)c2ccccc2)CC(C)(C)C(C(=O)OC)C1=O` (configuration not stated) the figure was 36.8% (active).
In the case of `Cc1nnc(SCC(=O)NCc2ccccc2Cl)c2nn(-c3ccccc3)c(C)c12`, the enhancement was 4.74%.
For the compound `CCn1c(SCC(=O)Nc2nccs2)nnc1-c1ccncc1`, the enhancement was 1.36%.
Turning to `Cc1csc(SCC(=O)Nc2sccc2C#N)n1`, the enhancement is -4.36%.
For the compound `Cc1ccc(C)c(NC(=O)CCC(=O)NNC(=O)c2cccs2)c1`, the enhancement was 30% (active).
Turning to `CCOCCCNC(=O)c1c(NC(=O)c2nc(SC)ncc2Cl)sc2c1CCCC2`, the enhancement is 6.4%.
With `O=C(COc1ccc(S(=O)(=O)N2CCCCC2)cc1)NCc1ccccn1` the figure was 36.9% (active).
Consider `CC(C)c1nnc(NC(=O)CCC(=O)N2CCN(c3cccc(Cl)c3)CC2)s1`, for which the enhancement is 44.3% (active).
Turning to `Cc1ccccc1-c1nc2cc(NC(=O)c3cccc(OCCC(C)C)c3)ccc2o1`, the enhancement was -6.29%.
`COC(=O)c1ccc(CNC(=O)C2CCC(=O)N(Cc3cccc(F)c3)C2)cc1` (configuration not stated): the enhancement is -7.88%.
For `CCOc1ccc(C(=O)c2cn(Cc3ccc(F)cc3)c3ccc(F)cc3c2=O)cc1`, the enhancement is -6.47%.
Consider `CCc1ccc(/C=C2\SC(N3CCOCC3)=NC2=O)cc1`, for which the enhancement was 38.7% (active).
With `COC(=O)c1cnc(N2CCN(c3ccccc3OC)CC2)c2ccccc12`, the enhancement is -10.4%.
On to `COC(=O)c1sc2ncccc2c1-n1c(C)ccc1C`, for which the enhancement was 4.46%.
As for `COc1ccc(Nc2ncc3c(n2)CCN(C(=O)OC(C)(C)C)C3)cc1`, the enhancement was 2.63%.
Consider `Cc1nn(CC(=O)NCCc2ccccc2)c(=O)c2c1sc1ccccc12`, for which the enhancement was -4.11%.
With `CCOC(=O)c1sc(NC(=O)CSc2nc(O)c(Cc3ccccc3)c(=O)[nH]2)nc1C`, the enhancement was 0.15%.
As for `Cc1ccc(/C=C(\C#N)C(=O)Nc2cc(C)ccc2C)cc1`, the enhancement is -0.361%.
With `Cc1ccccc1OCc1ccc(-c2nc(C#N)c(N3CCCCC3)o2)o1` the figure was 0.624%; with `CCc1cc2c(cc3c(=O)n(CC(=O)N4CCN(c5cc(Cl)ccc5C)CC4)nc(CC)n32)s1`, -2.18%.
With `CCOc1ccc(C(C)=O)cc1COC(=O)CNC(=O)c1cccs1` the figure was 34.6% (active); with `COc1ccc(Cl)cc1NC(=O)CCn1c(=O)c2cccn2c2ccccc21`, 1.46%.
For the compound `Cc1cc(-c2ccccc2)n2nc(-c3ccccc3)cc2n1`, the enhancement is 33% (active).
On to `CCOc1cc(CN2CCCC(CO)(Cc3ccc(F)cc3F)C2)ccc1OC` (configuration not stated), for which the enhancement is 45.4% (active).
In the case of `O=C(CNC(=O)c1ccccc1)OC(C(=O)Nc1cc([N+](=O)[O-])ccc1F)c1ccccc1` (configuration not stated), the enhancement was -0.946%.
